Screening results (PubChem BioAssay)
The entries come from a sample that favours hits as a whole.
PINK1 modulator = A Quantitative High throughput Screen to Identify Chemical Modulators of PINK1 Expression | actives 0.2% (n = 410,000) | PINK1 immunofluorescence, high-content cytometry, 24 h | Potency, µM (series often up to 76.6 µM), for inactives: top-dose activation (PINK1 increase), usual class: activators; active = well fitted activation curve with a large enough effect; inconclusive = small, poorly fitted or top-dose-only effect; cell line not stated here; also: % of control where 0% means no effect; nearly all actives have a fitted effect of over 65% in size
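Decision-based qHTS: stable cells, 24 h exposure to five compound concentrations, CCCP as control. Fixed cells stained for PINK1 plus nuclear, mitochondrial and cell markers, cytometer read.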
TSG101-PTAP inh = qHTS Assay for Iinhibitors of HIV-1 Budding by Blocking the Interaction of PTAP/TSG101; Fluorescence polarization, FITC-PTAP peptide / Tsg101 binding; Potency, µM (doses to about 115 µM), inactives show at the highest dose activity change, negative = inhibition, actives largely listed as inhibitors; 340,000 tested, under 10 active; AID 493005, 2010; active = well fitted inhibition curve with a large enough effect in the main read-out, with a control signal flat, not every such curve was filed as active; inconclusive = small, poorly fitted or top-dose-only effect, or effect the other way, or a change in a side signal; inactive = no such curve, though single readings can be large or run the other way; also: % of control where 0% means no effect
Target sequence (Q99816 whole entry, looked up): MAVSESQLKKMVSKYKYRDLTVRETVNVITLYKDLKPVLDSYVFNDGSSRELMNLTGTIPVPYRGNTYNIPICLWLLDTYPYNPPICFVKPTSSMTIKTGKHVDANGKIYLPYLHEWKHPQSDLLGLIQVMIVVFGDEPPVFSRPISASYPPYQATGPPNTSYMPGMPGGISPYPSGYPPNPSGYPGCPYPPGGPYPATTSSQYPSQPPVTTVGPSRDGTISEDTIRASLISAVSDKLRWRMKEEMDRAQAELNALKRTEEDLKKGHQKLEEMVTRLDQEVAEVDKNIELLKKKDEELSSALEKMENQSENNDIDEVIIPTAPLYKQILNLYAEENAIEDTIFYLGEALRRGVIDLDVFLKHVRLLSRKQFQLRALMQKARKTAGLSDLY
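Tsg101 binding domain (10 uM final) was mixed with compound and a FITC-labeled PTAP peptide (50 nM final) in HEPES pH 7.5 buffer with NaCl, Tween 20, EDTA and TCEP; fluorescence polarization was read after 20 min at r.t.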
Epigenetic derep = Quantitative High-Throughput Screen for Regulators of Epigenetic Control; murine LDR cells, GFP reporter derepression, 30 h; Potency, µM (top dose mostly 53.9 µM), for the others: at the top dose GFP activation, hits mostly activators; actives 0.2% (n = 280,000); also: % of control where 0% means no effect; nearly all actives have a fitted effect of over 60% in size
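Readout is the number of GFP-expressing murine LDR cells, counted by cytometry following washing. Cells were treated with compound for 30 h at 37 C; the stably integrated CMV-GFP locus is normally silent.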
HTT aggregate = qHTS Multiplex Assay to Identify Dual Action Probes in a Cell Model of Huntington: Aggregate Formation (GFP). AID 1688, 2009. actives 1.1% (n = 220,000). PC12 HttQ103-GFP aggregates, Acumen cytometry, 40 h. Potency, µM (series often up to 46.1 µM), for the others: at the highest dose activity change, negative = inhibition, usual class: inhibitors; also: % is scaled to controls: 0 for no effect and ±100 for the full control effect; nearly all actives have a fitted effect of over 60% in size
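Using laser scanning cytometry, GFP-positive aggregates were counted after lysis of PC12 cells induced with 100 nM tebufenozide to express HTT exon 1 Q103–GFP. Compounds were tested in titration.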
HTT cytoprotect = qHTS Multiplex Assay to Identify Dual Action Probes in a Cell Model of Huntington: Cytoprotection (ATP); PC12 HTT-Q103 induced, cytoprotection, ATP luminescence, 40 h; Potency, µM (top dose mostly 56.4 µM), for the others: cytoprotection (ATP increase), most hits filed as activators; AID 1471, 2008; actives 0.14% (n = 230,000); also: % of control where 0% means no effect; nearly all actives have a fitted effect of over 45% in size
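Compounds were screened for protection of PC12 cells against cell death after tebufenozide induction (100 nM final) of mutant Huntingtin exon 1 (Q103) fused to GFP.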
Apoferritin bind = qHTS Assay for Identification of Novel General Anesthetics; Ferritin light chain (Equus caballus), P02791; actives 0.074% (n = 350,000); apoferritin/1-aminoanthracene competitive binding, fluorescence; Potency, µM (series often up to 77.5 µM), for inactives: at the highest dose activity change, negative = displacement, most hits filed as inhibitors; also: % is scaled to controls: 0 for no effect and ±100 for the full control effect; nearly all actives have a fitted effect of over 20% in size
Target sequence (P02791 2-175 limits assumed): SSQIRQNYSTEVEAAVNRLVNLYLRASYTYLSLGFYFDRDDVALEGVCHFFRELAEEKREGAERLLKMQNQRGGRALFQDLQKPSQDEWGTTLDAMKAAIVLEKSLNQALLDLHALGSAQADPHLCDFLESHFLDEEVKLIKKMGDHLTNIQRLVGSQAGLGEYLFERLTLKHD
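Concentration-response curves derived by four-parameter Hill fitting of normalized fluorescence, where compounds displaced 1-AMA from 10 uM horse apoferritin following a brief 10 min room-temperature incubation; propofol titration acted as positive control.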
* = called active by the depositor; ? = inconclusive; . = not tested or not shown; [ ] = another dose, or the depositor's remark. Unless noted, calls follow the shape of the dose curve; as a rule, active = well fitted curve in the direction sought with a large enough effect; inconclusive = small, poorly fitted or top-dose-only effect, or another doubt; inactive = no such curve, though single readings can be large; an effect the other way counts as inactive or inconclusive. Potency is read from the fitted curve at half-maximal effect.

SMILES	PINK1 modulator	TSG101-PTAP inh	Epigenetic derep	HTT aggregate	HTT cytoprotect	Apoferritin bind
COc1ccc2ncn(-c3ccccc3)c2c1	-4%	-4%	-1%	10µM*	23%[10 µM]	-9%
COc1ccc(CCN2C(=O)C3C4C=CC(C3C2=O)C2C(=O)N(CCc3ccc(OC)c(OC)c3)C(=O)C42)cc1OC (centres undefined)	5%[38.3 µM]	-2%	1%	10µM*	-57%[10 µM]	-9%
O=C(N/N=C/c1ccccc1)c1c(O)c2ccccc2[nH]c1=O	8.9µM*	-1%	2%	22µM*	12%[10 µM]	5%
COc1ccccc1-c1ccnc(-n2ncc(C(=O)NCc3cccc(C)n3)c2C)n1	0%	.	.	.	.	.
O=S(=O)(c1ccccc1)N1N=C(c2cccs2)CC1c1cccc(O)c1 (centres undefined)	5%	-5%	.	.	.	-15%
C/C(=N\NC(=O)c1ccncc1)c1cc2ccccc2oc1=O	-1%	-7%	0%	?	-8%[10 µM]	0%
COC(=O)c1cc(CNC(=O)c2cnsn2)cc(NC(=O)c2ccccc2OC)c1	-1%	.	.	.	.	.
c1ccc(CCNc2nc(-c3ccccn3)nc3ccccc23)cc1	40µM*	5%	2%	-32%[9.22 µM]	-47%[10 µM]	-15%
Cc1ccc(NC(=S)N(C)Cc2cn(C)c3ccccc23)cc1	3%	-3%	-1%	35µM*	8%[10 µM]	-6%
O=c1c(O)c(-c2ccccc2)oc2ccccc12	2%	1%	12%	.	.	-11%
Cc1oc(-c2ccccc2NC(=O)c2ccccn2)nc1CNC(=O)c1ccc(Oc2ccccc2)o1	0%	.	.	.	.	.
CCc1ccc(/C=C/c2c[nH]c3ccccc23)[n+](CC)c1	32µM*	14%	19%	?	6%[10 µM]	53%
O=C(Nc1cccc(F)c1)c1c(O)c2ccccc2[nH]c1=O	1%	-2%	.	.	.	0%
Cc1ccc(CNC(=O)Cn2cc(C(=O)c3ccc(F)cc3)c(=O)c3ccc(C)nc32)cc1	0%	.	-1%	.	.	-13%
Cc1ccc(/C=C(\C#N)C(=O)Nc2c(C)cccc2C)s1	2%[38.3 µM]	4%	-4%	-21%	-1%	?
O=C(NCc1ccc2c(c1)OCO2)C1CCCN(S(=O)(=O)c2cccnc2)C1 (centres undefined)	-1%	-2%	0%	32µM*	14%[10 µM]	-5%
N#Cc1c(NC(=S)NC(=O)c2ccccc2)sc2c1CCN(CCc1ccccc1)C2	.	.	5.6µM*	19%	-14%[10 µM]	-14%
COc1ccc2cc3c(N)nn(C(=O)c4ccccc4Cl)c3nc2c1	-1%	-4%	0%	0.35µM*	0%[10 µM]	6%
CCOc1cccc2sc(N(Cc3cccnc3)C(=O)C3CCCCC3)nc12	2%	.	-1%	.	.	-5%
CC(C)CCNC(=O)[C@@H](c1ccccc1)N1Cc2ccccc2C1=O	0%	.	-1%	.	.	-6%
O=c1c2c3nc4ccccc4nc3n(/N=C/c3cccs3)c2ncn1-c1ccccc1	.	.	1%	1.8µM*	-8%[0.074 µM]	-5%
CN1C(=O)C2(OCC(COc3ccc(Cl)cc3)O2)c2ccccc21 (centres undefined)	-2%[38.3 µM]	-2%	-2%	1µM*	11%	-10%
CCOC(=O)N1CC=C2C(C#N)=C(N)C(C#N)(C#N)[C@H](c3ccsc3)[C@H]2C1	5%[38.3 µM]	-7%	1%	0.56µM*	-25%	-6%
N=c1n(CC(=O)c2ccc([N+](=O)[O-])cc2)c2ccccc2n1Cc1ccccc1	?	30%	22µM*	?	-17%[10 µM]	41%
COc1ccc(-c2cc(C(F)F)n3ncc(C(=O)N4CCc5ccccc54)c3n2)cc1	5%	1%	?	1.6µM*	-69%[10 µM]	-8%
SMILES	PINK1 modulator	TSG101-PTAP inh	Epigenetic derep	HTT aggregate	HTT cytoprotect	Apoferritin bind
COc1cc2nc(N3CCCCC3)nc(NC3CC3)c2cc1OC	1%	.	.	.	.	.
Cc1ccc(C2=NC(C)(C)N=C2SCC(=O)Nc2ccc(Cl)cc2)cc1	1%	1%	-1%	5%[9.22 µM]	3%	?
O=C(Nc1nc(-c2cccc([N+](=O)[O-])c2)cs1)C(c1ccccc1)c1ccccc1	2%	0%	6%	16µM*	4%[10 µM]	-17%
COc1cccc(CC(=O)n2nc(N)c3cc4ccc(OC)cc4nc32)c1	14%	4%	3%	-10%	?	-3%
Cc1c(O)ccc2c1OC(C)(C)CC2	1%	.	.	.	.	.
Cc1cnc(C(=O)NCc2c(C)ncc3c2CCN(C(=O)/C=C/c2cccs2)C3)cn1	-1%	.	.	.	.	.
COc1cccc2c1C(=O)c1c(O)c3c(c(O)c1C2=O)C[C@](O)(C(=O)CO)C[C@@H]3O[C@H]1C[C@H](N)[C@@H](O)[C@H](C)O1	.	.	.	-3%	-26%	.
Cc1cc(C)n(-c2nnc(N3CCN(c4ccc(F)cc4)CC3)nn2)n1	1%	-3%	-1%	11µM*	-130%	-13%
COc1cc(CN2CCCC(n3cc(C(=O)N4CCCCC4)nn3)C2)cc(OC)c1 (centres undefined)	-1%	.	.	.	.	.
CCC(=O)NCc1nc(-c2cccc(NC(=O)c3ccc(C)s3)c2)oc1C	1%	.	.	.	.	.
CC(C)(C)c1ccc(-c2cn(-c3ccc(Br)cc3)c3[n+]2CCCS3)cc1	35µM*	1%	2%	1.3µM*	-39%[10 µM]	-11%
CC(=O)c1ccc(-c2cc(F)cc3c2OC(CNC(=O)Cc2cn4ccsc4n2)C3)s1 (centres undefined)	0%	.	.	.	.	.
CCOc1ccc(C(=O)N/N=C/c2cccc3cccnc23)cc1	1%	-5%	1%	3.5µM*	-64%	-21%
COC(=O)c1cc(CNC(=O)c2ccc3ccccc3n2)cc(NC(=O)c2cccc(OC)c2)c1	-1%	.	.	.	.	.
CC(C)c1ccc(C2=CC(c3ccc(C(C)C)cc3)n3nnnc3N2)cc1 (centres undefined)	3%	.	0%	.	.	?
COc1ccc(-c2cc(-c3ccccc3)nc(N)n2)c(O)c1	0%	-4%	.	.	.	.
Cn1c(CS(=O)Cc2c(Cl)cccc2Cl)nnc1SCc1c(Cl)cccc1Cl (centres undefined)	-2%[38.3 µM]	5%	1%	9%	0%[10 µM]	1%
